Laboratory results: PubChem BioAssay (NCI)
About 83,000 compounds went through this panel and 20% of them were active in at least one assay; those are over-represented in the sample as a whole.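 Results are percent growth after 48 hours of single-concentration exposure. 100 means growth as in untreated cells, lower positive values show inhibition; negative values down to -100 show cell death.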 Unmarked numbers belong to inactive results. Calls of active or inactive are those of the source.

What follows are compounds tested on SK-MEL-2 melanoma (assay: NCI-60 one-dose screen, 48 h (100 = growth as untreated, 0 = no growth, -100 = all killed)). Conditions: 10 µM unless noted.
Experimental: Growth inhibition of the SK-MEL-2 human tumor cell line is measured as a screen for anti-cancer activity. Cells are grown in 96 well plates and exposed to the test compound for 48 hours. Compounds are tested at a single concentration, which is 10^-5 M for most compounds. The reported endpoint is percent growth (GI% or GIPRCNT), where numbers from 0 - 100% represent growth inhibition, and numbers from -100% - 0 represent cell death. For example, a value of 40 represents 60% growth inhibition. A value of 0 means no net growth occurred over the course of the experiment. A value of -40 indicates 40% of cells at the beginning of the experiment died by the end of the experiment. A value of -100 means all cells are dead at the end of the experiment.
NCI-60 Human Tumor Cell Lines Screen was performed using the standard one-dose NCI protocol, which is described in more detail at https://dtp.cancer.gov/discovery_development/nci-60/default.htm.
Compounds with GIPRCNT values below 10 were considered active. Activity score was based on GIPRCNT using the following formula: […]
Score is 0 for GIPRCNT values of 100 or above, 50 for GIPRCNT values of 0, and 100 for GIPRCNT values of -100.

| Compound | growth |
| --- | --- |
| Cc1ccc(Nc2ccc(Nc3ccc(C)cc3S(=O)(=O)O)c3c2C(=O)c2ccccc2C3=O)c(S(=O)(=O)O)c1 | 101% |
| CCC(=O)OC1=C(C)SC2=NC(c3ccc(Cl)c(Cl)c3)=CC(c3cc(OC)c(OC)c(OC)c3)N21 (stereo not given) | 107% |
| CS(=O)(=O)c1ccc(-c2[nH]c3ccc(F)cc3c2/C=N/O)cc1 | 94.9% |
| CCCNCC(=O)Nc1ccc(C(=O)OC(C)(C)CC)cc1 | 95.6% |
| CN(C)CN1CCN(c2ccc3nc(-c4ccc5nc(-c6ccc(C(F)(F)F)cc6)[nH]c5c4)[nH]c3c2)CC1 | 52% |
| CN1C[C@@H](c2ccc(Cl)cc2)[C@]2(NC(=S)N(c3ccccc3)C2=O)[C@@]12C(=O)NC1C=CC(Br)=C[C@H]12 (stereo not given in full) | 61.2% |
| CC(=[N-])N1CCC[C@@H](Nc2c3ccccc3nc3ccccc23)C1.[Cl][Pt].[NH-]CCC[NH-] | 52.4% |
| N#Cc1c(NC(=O)c2ccccc2I)sc2c1CCCC2 | 26.4% |
| COc1cc(/C=C/C(=O)c2cccc(-n3cc(-c4ccc(Cl)cc4)[nH]c3=O)c2)cc(OC)c1OC | 34.1% |
| O=C1NC(=S)S/C1=C\N1N=C(c2ccc(Cl)cc2)CC1c1ccc(F)cc1 (stereo not given) | 95.5% |
| CN=C1C=CC(=C(c2ccc(N(C)C)cc2)c2ccc(N(C)C)cc2)C=C1 | -52.4% (active) |
| CCOC(=O)c1nnn(C(Cc2ccccc2Cl)C(=O)OCC)c1C (stereo not given) | 107% |
| COc1cc(-c2ccc(N=Nc3c(O)c(C(=O)Nc4ccccc4OC)cc4ccccc34)c(OC)c2)ccc1N=Nc1c(O)c(C(=O)Nc2ccccc2OC)cc2ccccc12 | 101% |
| O=C(NCCOCCOCCOCCNC(=O)c1cc2c(o1)C(=O)c1ccccc1C2=O)NC12CC3CC(CC(C3)C1)C2 | -17.9% (active) |
| Cc1nc(Nc2ccccn2)sc1C(=O)/C=C/c1ccc(Br)cc1 | 97.7% |
| Cc1ccccc1NC(=O)CN(C)C | 84.8% |
| N#C/C=C(\c1ccc([N+](=O)[O-])cc1)n1nnc2cc(Cl)c(Cl)cc21 | 65.8% |
| Cc1cc(C(c2ccccc2)c2ccccc2)ccc1NS(=O)(=O)c1ccccc1 | 104% |
| Cc1nn(-c2ccccc2)c2c1C(c1ccc([N+](=O)[O-])cc1)C(C#N)=C(N)O2 (stereo not given) | 123% |
| N#Cc1c(NC(=O)c2ccc(Br)cc2)sc2c1CCCC2 | 37% |

| Compound | growth |
| --- | --- |
| N#Cc1cccc(-c2nc3ccccn3c2NCCN2CCOCC2)c1 | 100% |
| COc1cc2oc3cc(C)oc(=O)c3c2cc1OC | 97.2% |
| CCCCN1CCN(c2ccc3nc(-c4ccc5nc(-c6cc(OC)c(OC)c(OC)c6)[nH]c5c4)[nH]c3c2)CC1 | 83.8% |
| Cc1ccc(NC(=O)C(Cl)Cl)cc1 | 83.6% |
| COc1cc(NC(=O)c2cc(O)c(CC=C(C)C)c(O)c2)cc2c1O[C@]1(C)CC[C@@H](O)C(C)(C)[C@H]1C2 | 14.7% |
| O=C1NN(C(=O)c2ccc(O)cc2)C(c2ccccc2)=N/C1=C\c1cn(-c2ccccc2)nc1-c1ccccc1 | 100% |
| Nc1c(C(=O)c2ccc(Cl)s2)sc2nc3c(cc12)CCCC3 | 105% |
| CNC=O | 110% |
| O=C1c2ccccc2C2(c3ccc(O)cc3)c3ccccc3Oc3cccc1c32 (stereo not given) | 25.4% |
| CCN(CC)CC(=O)Nc1cccc(C(=O)OC(C)C)c1 | 81.9% |
| CCn1c(Sc2nnc(NC(=O)CSC(=S)N3CCCCC3)s2)nc2c1c(=O)n(C)c(=O)n2C | 81.2% |
| C=C1c2c(C)nn(-c3ccc(NC(C)=O)cc3)c2N(C)C23CC1C1(C)c4c(C)nn(-c5ccc(NC(C)=O)cc5)c4N(C)C(C)(CC12)C3 (stereo not given) | 36.6% |
| CCCCCCCC/C=C/CCCCCCCC1=NCC[N+]1(CCO)CCO | 102% |
| Clc1ccc(/C=N\N=c2\scc(-c3ccc(Cl)cc3)n2/N=C/c2ccc(Cl)cc2)cc1 | 91.4% |
| Cc1nc(Nc2ccc(NC(=S)Nc3ccccc3)cc2)nc2nc(SCc3ccccc3)[nH]c(=O)c12 | 110% |
| CCCCOC(=O)c1ccc(NC(=O)C(C)N2CCOCC2)cc1 (stereo not given) | 90.6% |
| COc1ccc(-c2cc(-c3ccc(Nc4nc(Nc5ccccc5)nc(Nc5ccc(Cl)cc5)n4)cc3)nc(N)c2C#N)cc1 | -33% (active) |
| CN1CCN(C(=O)[C@@]2(C)CC[C@]3(C)CC[C@]4(C)C(=CC[C@@H]5[C@@]6(C)C/C(=C/c7ccncc7)C(=O)C(C)(C)[C@@H]6CC[C@]54C)[C@@H]3C2)CC1 | 85.1% |
| CS(=O)(=O)c1ccc(-c2nc3cc(Cl)ccc3n2CC(=O)NO)cc1 | 88.2% |
| CCC(O)(C(c1ccccc1)c1ccccn1)C(c1ccccc1)c1ccccn1 (stereo not given) | 97.5% |
